USP1-UAF1 inh: USP1/UAF1 (human) deubiquitinase inhibition; O94782; recombinant USP1/UAF1, Ub-Rhodamine cleavage fluorescence; Potency, µM (series often up to 57.1 µM), for the others: at the top dose activity change, negative = inhibition, actives largely listed as inhibitors; 390,000 compounds, 0.23% hits; further: on the % scale 0 is the no-effect control and ±100 the full control effect; nearly all actives have a fitted effect of over 60% in size
Target sequence (O94782 whole entry, looked up): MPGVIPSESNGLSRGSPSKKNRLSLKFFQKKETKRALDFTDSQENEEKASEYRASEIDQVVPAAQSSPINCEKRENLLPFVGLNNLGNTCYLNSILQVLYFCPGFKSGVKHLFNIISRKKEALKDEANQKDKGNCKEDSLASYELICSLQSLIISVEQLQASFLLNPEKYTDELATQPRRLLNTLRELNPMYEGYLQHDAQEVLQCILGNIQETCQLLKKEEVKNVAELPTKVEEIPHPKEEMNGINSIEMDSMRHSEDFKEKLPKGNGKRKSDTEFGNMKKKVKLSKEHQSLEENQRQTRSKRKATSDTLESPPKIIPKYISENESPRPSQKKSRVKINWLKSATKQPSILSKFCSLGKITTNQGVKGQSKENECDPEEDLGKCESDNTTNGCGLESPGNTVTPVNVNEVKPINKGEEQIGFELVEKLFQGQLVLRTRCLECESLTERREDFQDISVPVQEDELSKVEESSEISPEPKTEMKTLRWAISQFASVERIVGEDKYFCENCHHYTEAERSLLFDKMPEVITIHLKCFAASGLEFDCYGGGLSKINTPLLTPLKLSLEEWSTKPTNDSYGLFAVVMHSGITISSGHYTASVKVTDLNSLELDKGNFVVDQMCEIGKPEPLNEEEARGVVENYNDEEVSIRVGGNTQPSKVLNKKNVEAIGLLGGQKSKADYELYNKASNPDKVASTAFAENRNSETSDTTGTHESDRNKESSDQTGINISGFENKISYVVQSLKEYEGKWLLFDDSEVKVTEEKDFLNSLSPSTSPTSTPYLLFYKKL
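Step one: compound is pinned into 1nM USP1/UAF1 in HEPES pH 7.8 buffer with TCEP. Step two: 15 min room-temperature incubation. Step three: Ub-Rho (150nM final) starts cleavage, tracked by fluorescence over six one-minute reads.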
EPAC1 antag: antagonists of human EPAC1; Potency, µM (series often up to 115 µM), without a hit: top-dose activity change, negative = inhibition, hits mostly inhibitors; O95398; EPAC1 GEF assay, Rap1b-BODIPY-GDP exchange fluorescence; 360,000 compounds, 0.14% hits;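 further: plate controls were vehicle for no effect and positive control for full effect; nearly all actives have a fitted effect of over 50% in size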
ALOX12 inh: inhibitors of human 12S-lipoxygenase ALOX12; Potency, µM (series often up to 108 µM), inactives show at the top dose activity change, negative = inhibition, actives largely listed as inhibitors; 580,000 compounds, 1.1% hits; P18054; purified 12hLO, xylenol orange hydroperoxide absorbance; further: on the % scale 0 is the no-effect control and ±100 the full control effect
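Purified human 12hLO (150 nM final) in 25 mM Hepes, 0.01% Triton X-100, pH 7.0 was preincubated 15 min at room temperature with compound. Then 40 uM arachidonic acid was added, 30 min. Hydroperoxide was read by Fe-XO absorbance ratio 573/405 nm.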
EPAC2 agonist: EPAC2 (human) agonism | 360,000 compounds, 0.079% hits | Potency, µM (top dose mostly 154 µM), inactives show top-dose activation, actives largely listed as activators | Q8WZA2 | EPAC2 activation, biochemical qHTS; response scale: 100% = 6.5 mM cAMP response; further: nearly all actives have a fitted effect of over 50% in size
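Each well held 100 nM EPAC2, 250 nM RAP1B-BODIPY-GDP and 50 uM GDP. Fluorescence, read at 5-min intervals to 30 min, was referenced to a 6.5 mM cAMP positive control.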
EPAC1 ag: EPAC1 (human) agonism. Potency, µM (series often up to 154 µM), for inactives: top-dose activation, most hits filed as activators. O95398. 360,000 compounds, 0.073% hits. EPAC1 agonist qHTS, biochemical assay; response scale: 100% = response to 6.5 mM cAMP; further: nearly all actives have a fitted effect of over 60% in size
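Nucleotide exchange assay: 100 nM EPAC1 with 250 nM Rap1B loaded with BODIPY-GDP and 50 uM GDP, room temperature. Fluorescence (480/540 nm) read every 5 min for 30 min; signal change normalized to 6.5 mM cAMP as full agonist.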
EPAC2 antag: blocks human EPAC2 exchange factor; Q8WZA2; EPAC2 GEF exchange of Rap1B-BODIPY-GDP, fluorescence; Potency, µM (highest dose often 114 µM), for inactives: at the highest dose activity, negative = inhibition, hits mostly inhibitors; 360,000 compounds, 0.18% hits; AID 720708; further: on the % scale 0 is the no-effect control and ±100 the full control effect; nearly all actives have a fitted effect of over 45% in size
Starred values were filed as active, the others as inactive; ! = repeats disagree; [ ] = dose if it differs, or a comment. Sampled rows, rich in hits. Any-hit rate of the full collection: about 1.3%. The call rests on the fitted dose curve; in most records, active means well fitted curve in the direction sought with a large enough effect; inconclusive means small, poorly fitted or top-dose-only effect, or another doubt; inactive means no such curve, though single readings can be large; an effect the other way counts as inactive or inconclusive. Potency means the concentration at half of the fitted maximal effect.

How did COc1ccc(CN=Cc2[nH]c3ccc(Br)c(Cl)c3c2O)cc1 do in these assays?
USP1-UAF1 inh: 14µM*; EPAC1 antag: -4%; ALOX12 inh: inconclusive; EPAC2 agonist: 13%; EPAC1 ag: 9%; EPAC2 antag: -12%

Results for O=C(O)C[C@@H]1CCN(C(=O)c2ccco2)C[C@@H]1CC1=NCCc2ccccc21 ?
ALOX12 inh: 6%[176 µM]

How did Cc1cc(NS(=O)(=O)c2ccc(NC(=S)NC(=O)c3ccc(F)cc3)cc2)no1 do in these assays?
USP1-UAF1 inh: -2%; EPAC1 antag: -18%; ALOX12 inh: 25µM*; EPAC2 agonist: -3%; EPAC1 ag: 2%; EPAC2 antag: -9%

Results for O=C(Nc1ccccn1)C(=O)Nc1ccccn1 ?
USP1-UAF1 inh: -8%; EPAC1 antag: -5%; ALOX12 inh: -13%; EPAC2 agonist: 4%; EPAC1 ag: -1%; EPAC2 antag: -1%

How did O=C(O)C1CCN(S(=O)(=O)c2cc(Cl)cc(Cl)c2)CC1 do in these assays?
ALOX12 inh: 8%

How did O=C(CSc1nnc(Cc2cc(=O)[nH]c(=O)[nH]2)n1-c1ccc(F)cc1)N1CCCCC1 do in these assays?
USP1-UAF1 inh: -10%; EPAC1 antag: -8%; ALOX12 inh: 70%; EPAC2 agonist: 6%; EPAC1 ag: 5%; EPAC2 antag: -6%

How did CCc1ccc(S(=O)(=O)/N=C2\C=C(NS(=O)(=O)c3ccccc3)C(=O)c3ccccc32)cc1 do in these assays?
USP1-UAF1 inh: 25µM*; EPAC1 antag: inconclusive; ALOX12 inh: inconclusive; EPAC2 agonist: 15%; EPAC1 ag: -7%; EPAC2 antag: inconclusive

Results for O=c1c(-c2ccco2)nc2ccccc2n1C(c1ccccc1)c1nc2ccccc2[nH]1 (centres undefined) ?
EPAC1 antag: -23%; ALOX12 inh: 18µM*; EPAC2 agonist: 22%; EPAC1 ag: 14%; EPAC2 antag: 1%

How did COc1ccc([C@@H]2[C@@H](C(=O)N3CCCC3)CC(=O)N2C(=O)/C=C/c2ccccc2)cc1 do in these assays?
ALOX12 inh: -18%

How did Cc1cc2oc(=O)cc(CN3CCCCC3C)c2cc1C (centres undefined) do in these assays?
USP1-UAF1 inh: -4%; EPAC1 antag: -10%; ALOX12 inh: 11µM*!; EPAC2 agonist: 8%; EPAC1 ag: 4%; EPAC2 antag: -26%

What do the screens show for `CCCCN(Cc1cc2cc(OC)ccc2[nH]c1=O)S(=O)(=O)c1ccccc1`?
ALOX12 inh: 0%

What do the screens show for `COc1ccc(S(=O)(=O)N2CCN(Cc3ccccc3)CC2)cc1`?
USP1-UAF1 inh: -1%; EPAC1 antag: 6%; ALOX12 inh: 16%; EPAC2 agonist: 20%; EPAC1 ag: 18%; EPAC2 antag: -3%

Results for O=C(c1ccc(Cl)cc1)c1oc2ccccc2c1CS(=O)c1ccc(Cl)cc1 (centres undefined) ?
USP1-UAF1 inh: -25%; EPAC1 antag: -14%; ALOX12 inh: 4.5µM*; EPAC2 agonist: 10%; EPAC1 ag: 6%; EPAC2 antag: 2%

How did NC(=O)CSc1nc(O)cc(=O)n1-c1ccccc1 do in these assays?
USP1-UAF1 inh: -13%; EPAC1 antag: 7%; ALOX12 inh: 0%; EPAC2 agonist: 3%; EPAC1 ag: -3%; EPAC2 antag: 18%

How did Cc1c(C)c2ccc(OCC(=O)Nc3ccc(S(N)(=O)=O)cc3)c(C)c2oc1=O do in these assays?
USP1-UAF1 inh: -11%; EPAC1 antag: 71µM*; ALOX12 inh: -8%; EPAC2 agonist: -7%; EPAC1 ag: -3%; EPAC2 antag: 22%

How did COc1nc2ccccc2nc1N1CCC(C(=O)Nc2ccc(Cl)cc2C)CC1 do in these assays?
ALOX12 inh: 18%

Results for Cc1ccc(-c2cc(C(=O)O)c3cc(Cl)ccc3n2)o1 ?
ALOX12 inh: 7.9µM*!

Results for Cc1ccc2nc(NC(=O)NC3CC(=O)N(c4ccc5c(c4)OCCO5)C3)sc2c1 (centres undefined) ?
ALOX12 inh: 15%

How did COc1ccc2nc(-c3ccco3)c(-c3ccco3)nc2c1 do in these assays?
USP1-UAF1 inh: -15%; EPAC1 antag: inconclusive; ALOX12 inh: 18µM*; EPAC2 agonist: 5%; EPAC1 ag: 11%; EPAC2 antag: -11%

What do the screens show for `CCOc1cc(C2C3=C(CCCC3=O)OC3=C2C(=O)CCC3)cc(Br)c1OCC(=O)O`?
ALOX12 inh: 7%

Results for CCNc1c(NC(=O)NC)c(=O)oc2ccccc12 ?
ALOX12 inh: 51%

Results for COc1cc(OC)c(OC)cc1/C=C(/C#N)C(=O)c1c(Cl)cccc1Cl ?
ALOX12 inh: 5%

Results for COCCNC(=S)N/N=C(\C)c1ccc(Cl)c(Cl)c1 ?
USP1-UAF1 inh: -10%; EPAC1 antag: -1%; ALOX12 inh: inconclusive; EPAC2 agonist: 17%; EPAC1 ag: 21%; EPAC2 antag: -15%

What do the screens show for `CNc1ccc(Br)cc(C(=O)/C=C/c2cccc(OC)c2OC)c1=O`?
USP1-UAF1 inh: -11%; EPAC1 antag: 13%; ALOX12 inh: inconclusive; EPAC2 agonist: 3%; EPAC1 ag: 7%; EPAC2 antag: 5%

Results for O=C(COC(=O)c1ccccc1Br)NCCC1=CCCCC1 ?
USP1-UAF1 inh: -12%; EPAC1 antag: 12%; ALOX12 inh: 0%; EPAC2 agonist: 13%; EPAC1 ag: 2%; EPAC2 antag: -8%

What do the screens show for `N#CCCN(C(=O)CSc1ccc2ccccc2n1)c1ccccc1`?
ALOX12 inh: -38%

Results for Cc1ccc(Cc2c(-c3ccccc3)nc3ccc(Br)cn23)cc1 ?
USP1-UAF1 inh: -23%; EPAC1 antag: -8%; ALOX12 inh: 6.3µM*; EPAC2 agonist: 17%; EPAC1 ag: -4%; EPAC2 antag: -15%

Results for COc1cc(CNc2ccc3c(c2)CCC3)cc(OC)c1O ?
USP1-UAF1 inh: -16%; EPAC1 antag: -6%; ALOX12 inh: 1.1µM*; EPAC2 agonist: 2%; EPAC1 ag: 10%; EPAC2 antag: -1%

What do the screens show for `O=C(CN1C(=O)c2ccccc2S1(=O)=O)NCCSCc1c(F)cccc1Cl`?
USP1-UAF1 inh: 1%; EPAC1 antag: 1%; ALOX12 inh: 8.9µM*; EPAC2 agonist: 7%; EPAC1 ag: 11%; EPAC2 antag: 3%

Results for O=C1c2cnc(-c3ccc(Oc4ccccc4)cc3)nc2OCCN1CC1CC1 ?
ALOX12 inh: 1%[176 µM]

Results for O=Cc1cc(N=Nc2ccc(S(=O)(=O)O)cc2)ccc1O ?
USP1-UAF1 inh: -9%; EPAC1 antag: -25%; ALOX12 inh: 0%; EPAC2 agonist: 15%; EPAC1 ag: 6%; EPAC2 antag: -22%

Results for O=C(O)c1ccc(/C=N/n2cc(-c3ccccc3)[nH]c2=S)cc1 ?
USP1-UAF1 inh: -26%; EPAC1 antag: 1%; ALOX12 inh: 45µM*; EPAC2 agonist: -1%; EPAC1 ag: 4%; EPAC2 antag: 0%

Assay outcomes deposited in PubChem BioAssay by National Center for Advancing Translational Sciences (NCATS).
